Data published in paper PMC7862700, “An all-to-all approach to the identification of sequence-specific readers for epigenetic DNA modifications on cytosine”.

Legend:
Assay in all cases: DAPPL (digital affinity profiling via proximity ligation, sequencing); 10 mM Tris-HCl pH 7.5, 50 mM NaCl, 1 mM DTT, 4% glycerol, room temperature, 30 min; GST-TFs on glutathione beads, 16-mer random dsDNA library, 0.1% formaldehyde crosslink after washing; high values mean tight binding
Settings in all cases: protein: recombinant; tags: N-terminal GST; dsDNA, one strand shown
ERF = biological target: T1, ERF (Homo sapiens, UniProt P50548 1-548)
T1 sequence: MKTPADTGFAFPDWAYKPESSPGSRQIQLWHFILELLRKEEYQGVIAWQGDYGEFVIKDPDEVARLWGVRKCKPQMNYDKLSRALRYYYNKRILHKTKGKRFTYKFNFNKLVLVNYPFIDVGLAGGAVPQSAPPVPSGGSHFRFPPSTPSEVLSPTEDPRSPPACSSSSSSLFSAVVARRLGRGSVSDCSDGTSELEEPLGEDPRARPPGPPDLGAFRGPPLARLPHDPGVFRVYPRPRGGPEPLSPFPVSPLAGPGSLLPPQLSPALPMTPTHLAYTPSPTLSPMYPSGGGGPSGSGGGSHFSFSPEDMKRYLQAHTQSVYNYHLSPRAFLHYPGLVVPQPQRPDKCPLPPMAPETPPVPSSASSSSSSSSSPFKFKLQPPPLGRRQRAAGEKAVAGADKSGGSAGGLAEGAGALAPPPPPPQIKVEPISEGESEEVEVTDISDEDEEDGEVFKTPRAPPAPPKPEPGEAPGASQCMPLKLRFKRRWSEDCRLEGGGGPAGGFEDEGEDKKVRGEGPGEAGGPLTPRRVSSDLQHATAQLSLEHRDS
How it was run: (§1)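 After expression in yeast as GST fusions, human transcription factors were bound to glutathione beads, DNA-barcoded and mixed with a tag-only sample. The pools were incubated with 200 nmole of a 16-mer random double-stranded DNA library in Tris/NaCl/DTT/glycerol buffer (30 min, room temperature), washed and crosslinked with 0.1% formaldehyde. Proximity ligation with BsaI/T4 ligase ran for 1 h at 37 °C, before PCR amplification and sequencing on an Illumina NextSeq500. Binding signal is a hexamer's read frequency for a factor divided by its frequency for the tag-only sample.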

ETV3L = biological target: T2, ETV3L (Homo sapiens, UniProt Q6ZN32 1-361)
T2 sequence: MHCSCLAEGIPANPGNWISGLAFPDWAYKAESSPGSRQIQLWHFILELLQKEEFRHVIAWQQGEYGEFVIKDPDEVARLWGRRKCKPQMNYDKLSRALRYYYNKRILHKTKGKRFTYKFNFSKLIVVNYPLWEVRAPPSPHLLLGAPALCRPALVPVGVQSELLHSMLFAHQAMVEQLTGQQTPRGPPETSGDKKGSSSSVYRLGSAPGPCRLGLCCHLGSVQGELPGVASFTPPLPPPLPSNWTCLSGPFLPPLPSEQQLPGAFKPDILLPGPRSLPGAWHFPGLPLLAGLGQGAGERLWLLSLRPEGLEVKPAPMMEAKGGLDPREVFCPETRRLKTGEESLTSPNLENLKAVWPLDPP
How it was run: as §1

ETS2 = biological target: T3, ETS2 (Homo sapiens, UniProt P15036 1-469)
T3 sequence: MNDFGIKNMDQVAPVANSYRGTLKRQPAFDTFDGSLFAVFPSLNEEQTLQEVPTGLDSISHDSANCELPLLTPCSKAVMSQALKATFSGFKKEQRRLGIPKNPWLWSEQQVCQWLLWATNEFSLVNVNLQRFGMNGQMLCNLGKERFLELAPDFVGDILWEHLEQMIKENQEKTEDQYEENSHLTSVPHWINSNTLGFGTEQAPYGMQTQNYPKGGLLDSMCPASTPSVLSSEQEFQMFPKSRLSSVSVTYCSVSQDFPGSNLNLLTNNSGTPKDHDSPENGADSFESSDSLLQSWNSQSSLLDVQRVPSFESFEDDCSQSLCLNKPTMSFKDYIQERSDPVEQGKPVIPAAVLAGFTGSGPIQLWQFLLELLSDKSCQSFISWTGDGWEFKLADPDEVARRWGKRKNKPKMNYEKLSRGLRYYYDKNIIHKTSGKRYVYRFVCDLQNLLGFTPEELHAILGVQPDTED
How it was run: as §1

SPDEF = biological target: T4, SPDEF (Homo sapiens, UniProt O95238 1-335)
T4 sequence: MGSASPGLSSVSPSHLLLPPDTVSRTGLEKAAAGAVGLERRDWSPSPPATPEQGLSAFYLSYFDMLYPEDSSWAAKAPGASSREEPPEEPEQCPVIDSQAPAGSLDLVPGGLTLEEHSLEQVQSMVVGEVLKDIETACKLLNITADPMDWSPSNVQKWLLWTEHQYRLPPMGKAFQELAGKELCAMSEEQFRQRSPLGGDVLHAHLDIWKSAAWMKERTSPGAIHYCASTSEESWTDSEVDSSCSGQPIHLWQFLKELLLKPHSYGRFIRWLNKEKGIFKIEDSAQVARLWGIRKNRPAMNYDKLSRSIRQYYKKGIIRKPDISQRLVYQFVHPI
How it was run: as §1

ETV7 = biological target: T5, ETV7 (Homo sapiens, UniProt Q9Y603 1-341)
T5 sequence: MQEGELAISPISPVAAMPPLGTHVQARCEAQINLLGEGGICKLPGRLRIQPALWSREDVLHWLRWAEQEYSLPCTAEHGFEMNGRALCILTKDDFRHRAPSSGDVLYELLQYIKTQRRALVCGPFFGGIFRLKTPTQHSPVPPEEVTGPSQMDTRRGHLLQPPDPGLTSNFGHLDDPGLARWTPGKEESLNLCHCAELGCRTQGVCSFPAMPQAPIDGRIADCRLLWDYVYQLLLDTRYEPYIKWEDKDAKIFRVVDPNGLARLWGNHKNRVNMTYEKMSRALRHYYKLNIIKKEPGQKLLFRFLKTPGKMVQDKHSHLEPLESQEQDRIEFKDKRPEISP
How it was run: as §1

ELF5 = biological target: T6, ELF5 (Homo sapiens, UniProt Q9UKW6-2 1-255)
T6 sequence: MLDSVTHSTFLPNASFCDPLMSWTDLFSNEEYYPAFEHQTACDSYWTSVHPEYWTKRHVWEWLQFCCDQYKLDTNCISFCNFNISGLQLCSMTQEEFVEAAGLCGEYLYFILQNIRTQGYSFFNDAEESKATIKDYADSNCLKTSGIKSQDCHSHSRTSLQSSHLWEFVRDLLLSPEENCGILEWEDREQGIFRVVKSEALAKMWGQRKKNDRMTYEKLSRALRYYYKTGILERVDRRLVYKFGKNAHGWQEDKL
How it was run: as §1

ETV3 = biological target: T7, ETV3 (Homo sapiens, UniProt P41162-2 1-143)
T7 sequence: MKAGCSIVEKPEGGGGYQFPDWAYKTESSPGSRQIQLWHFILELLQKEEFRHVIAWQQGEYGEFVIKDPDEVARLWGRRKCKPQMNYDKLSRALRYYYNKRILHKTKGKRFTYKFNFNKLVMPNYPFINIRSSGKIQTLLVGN
How it was run: as §1

ETV6 = ETV6 (Homo sapiens, UniProt P41212 1-452)
How it was run: as §1

Chain of ETV6 (P41212 whole entry): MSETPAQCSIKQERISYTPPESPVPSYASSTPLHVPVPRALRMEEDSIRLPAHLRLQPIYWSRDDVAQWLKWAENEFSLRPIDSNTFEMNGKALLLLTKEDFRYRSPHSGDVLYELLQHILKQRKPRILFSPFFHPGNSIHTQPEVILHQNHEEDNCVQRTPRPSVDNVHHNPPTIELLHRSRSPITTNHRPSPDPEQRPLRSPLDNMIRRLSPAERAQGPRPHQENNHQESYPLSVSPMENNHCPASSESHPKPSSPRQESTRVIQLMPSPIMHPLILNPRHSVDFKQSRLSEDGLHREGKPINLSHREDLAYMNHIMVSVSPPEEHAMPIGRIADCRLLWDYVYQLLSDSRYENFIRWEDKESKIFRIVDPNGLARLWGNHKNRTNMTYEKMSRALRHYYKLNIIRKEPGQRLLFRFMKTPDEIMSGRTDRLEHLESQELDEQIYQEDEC

CAATTT
binding signal (ERF): 1.36 fold enrichment (6-mer frequency, TF over GST control) | binding signal (ETV3L): 1.33 fold enrichment (6-mer frequency, TF over GST control) | binding signal (ETS2): 1.28 fold enrichment (6-mer frequency, TF over GST control) | binding signal (SPDEF): 1.21 fold enrichment (6-mer frequency, TF over GST control) | binding signal (ETV7): 1.31 fold enrichment (6-mer frequency, TF over GST control) | binding signal (ELF5): 1.29 fold enrichment (6-mer frequency, TF over GST control) | binding signal (ETV3): 1.43 fold enrichment (6-mer frequency, TF over GST control) | binding signal (ETV6): 1.32 fold enrichment (6-mer frequency, TF over GST control)

CCTGGA
binding signal (ERF): 1.32 fold enrichment (6-mer frequency, TF over GST control) | binding signal (ETV3L): 1.49 fold enrichment (6-mer frequency, TF over GST control) | binding signal (ETS2): 1.52 fold enrichment (6-mer frequency, TF over GST control) | binding signal (SPDEF): 1.57 fold enrichment (6-mer frequency, TF over GST control) | binding signal (ETV7): 1.34 fold enrichment (6-mer frequency, TF over GST control) | binding signal (ELF5): 1.74 fold enrichment (6-mer frequency, TF over GST control) | binding signal (ETV3): 1.37 fold enrichment (6-mer frequency, TF over GST control) | binding signal (ETV6): 1.44 fold enrichment (6-mer frequency, TF over GST control)

TAAATT
binding signal (ERF): 1.3 fold enrichment (6-mer frequency, TF over GST control) | binding signal (ETV3L): 1.32 fold enrichment (6-mer frequency, TF over GST control) | binding signal (ETS2): 1.17 fold enrichment (6-mer frequency, TF over GST control) | binding signal (SPDEF): 1.21 fold enrichment (6-mer frequency, TF over GST control) | binding signal (ETV7): 1.27 fold enrichment (6-mer frequency, TF over GST control) | binding signal (ELF5): 1.19 fold enrichment (6-mer frequency, TF over GST control) | binding signal (ETV3): 1.21 fold enrichment (6-mer frequency, TF over GST control) | binding signal (ETV6): 1.28 fold enrichment (6-mer frequency, TF over GST control)

ACTATC
binding signal (ERF): 1.21 fold enrichment (6-mer frequency, TF over GST control) | binding signal (ETV3L): 1.15 fold enrichment (6-mer frequency, TF over GST control) | binding signal (ETS2): 1.19 fold enrichment (6-mer frequency, TF over GST control) | binding signal (SPDEF): 1.18 fold enrichment (6-mer frequency, TF over GST control) | binding signal (ETV7): 1.19 fold enrichment (6-mer frequency, TF over GST control) | binding signal (ELF5): 1.13 fold enrichment (6-mer frequency, TF over GST control) | binding signal (ETV3): 1.13 fold enrichment (6-mer frequency, TF over GST control) | binding signal (ETV6): 1.1 fold enrichment (6-mer frequency, TF over GST control)

TTGGTA
binding signal (ERF): 1.21 fold enrichment (6-mer frequency, TF over GST control) | binding signal (ETV3L): 1.32 fold enrichment (6-mer frequency, TF over GST control) | binding signal (ETS2): 1.23 fold enrichment (6-mer frequency, TF over GST control) | binding signal (SPDEF): 1.23 fold enrichment (6-mer frequency, TF over GST control) | binding signal (ETV7): 1.23 fold enrichment (6-mer frequency, TF over GST control) | binding signal (ELF5): 1.17 fold enrichment (6-mer frequency, TF over GST control) | binding signal (ETV3): 1.18 fold enrichment (6-mer frequency, TF over GST control) | binding signal (ETV6): 1.19 fold enrichment (6-mer frequency, TF over GST control)

TTAACA
binding signal (ERF): 1.19 fold enrichment (6-mer frequency, TF over GST control) | binding signal (ETV3L): 1.2 fold enrichment (6-mer frequency, TF over GST control) | binding signal (ETS2): 1.19 fold enrichment (6-mer frequency, TF over GST control) | binding signal (SPDEF): 1.21 fold enrichment (6-mer frequency, TF over GST control) | binding signal (ETV7): 1.18 fold enrichment (6-mer frequency, TF over GST control) | binding signal (ELF5): 1.14 fold enrichment (6-mer frequency, TF over GST control) | binding signal (ETV3): 1.19 fold enrichment (6-mer frequency, TF over GST control) | binding signal (ETV6): 1.11 fold enrichment (6-mer frequency, TF over GST control)

TCCTCC
binding signal (ERF): 1.46 fold enrichment (6-mer frequency, TF over GST control) | binding signal (ETV3L): 1.55 fold enrichment (6-mer frequency, TF over GST control) | binding signal (ETS2): 1.51 fold enrichment (6-mer frequency, TF over GST control) | binding signal (SPDEF): 1.61 fold enrichment (6-mer frequency, TF over GST control) | binding signal (ETV7): 1.44 fold enrichment (6-mer frequency, TF over GST control) | binding signal (ELF5): 2.04 fold enrichment (6-mer frequency, TF over GST control) | binding signal (ETV3): 1.55 fold enrichment (6-mer frequency, TF over GST control) | binding signal (ETV6): 1.51 fold enrichment (6-mer frequency, TF over GST control)
